# Measured values: PubChem BioAssay AID651791 (National Center for Advancing Translational Sciences (NCATS), 2012)
# Results filed as inconclusive are left out. The call rests on the fitted dose curve; in most records, active means well fitted inhibition curve with a large enough effect; inconclusive means small, poorly fitted or top-dose-only effect; inactive means no such curve, though single readings can be large or run the other way.
# Test: InCell qHTS Assay for Inhibitors of the mTORC1 Signaling Pathway in MEF (Tsc2-/-, p53-/-) Cells: Hit Validation;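 further: phospho-S6 Ser235/236 signal normalized to propidium iodide cell count per well; nearly all actives have a fitted effect of over 75% in size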
# Conditions: phospho-rpS6 immunofluorescence, 24 h; activity change, negative = inhibition: at 38.3 µM (top of the series)
row,SMILES,"activity change, negative = inhibition [%]"
1,COc1ccccc1CNC(=O)CCCn1c(=O)c2cccn2c2ccccc21,-100
2,COCCCNC(=O)c1ccc(CSc2nc3cccnc3n2Cc2ccc(OC)cc2)cc1,-100
3,COc1cc(Cl)c(C)cc1NC(=O)C1CCN(c2nc3ccccc3n3cccc23)CC1,-100
4,CCOc1ccccc1NC(=O)Cn1nnc(C(=O)NCc2cccs2)c1N,-100
5,COc1ccc(-c2[nH]nc3nc(-c4cc(OC)c(OC)c(OC)c4)cc(C(=O)O)c23)cc1,-100
6,CCOc1ccccc1NC(=O)c1cn(C2CCCC2)c(=O)c2c1c1ccccc1n2C,-100
7,Cc1ccc(Nc2nc(C(N)=O)c(NC(=O)c3ccccc3Br)s2)cc1,-17.8
8,CC(C)N(C(=O)CSc1nc2ccc(Cl)cc2[nH]1)c1ccccc1,-100
9,Cc1ccc(-c2nn(C)c(=O)c3ccccc23)cc1S(=O)(=O)NCCCN(C)C,-100
10,Cc1cc(OCC(=O)NCC2(N3CCN(C)CC3)CCCCC2)cc(C)c1Cl,-100
11,Cn1nnnc1SCCCNCc1cc(Cl)ccc1OCc1ccc(F)cc1,-100
12,Cc1c(C(=O)OC2CCC(C)CC2)[nH]c2c1C(=O)CC(c1ccc(F)cc1)C2 (configuration not stated),-1.27
13,Cn1nc(-c2ccc(OCC(=O)Nc3ccc(Cl)cc3)cc2)c2ccccc2c1=O,-100
14,COCc1oc2ccc(NS(=O)(=O)c3ccc(C)cc3)cc2c1C(=O)OC,-6.75
15,Cc1nn(CC(=O)N2CCN(c3ccccc3F)CC2)c(=O)c2cccn12,-100
16,COc1ccccc1N1CCN(C(=O)c2cnc(N3CCCCC3)c3ccccc23)CC1,-100
17,CCc1ccc(NC(=O)Cn2nc(C(F)(F)F)c3c2CCCC3)cc1,-100
